Structures are written as SMILES. Records with an inconclusive call do not appear. Calls of active or inactive are those of the source. The calls were made as follows: active = hit-call score of the fitted dose curve at least 0.9, where 1 is the maximum; inconclusive = response in the unintended direction; inactive = score below 0.9.

Peroxisome proliferator-activated receptor gamma (Homo sapiens), sequence (P37231 whole entry, looked up): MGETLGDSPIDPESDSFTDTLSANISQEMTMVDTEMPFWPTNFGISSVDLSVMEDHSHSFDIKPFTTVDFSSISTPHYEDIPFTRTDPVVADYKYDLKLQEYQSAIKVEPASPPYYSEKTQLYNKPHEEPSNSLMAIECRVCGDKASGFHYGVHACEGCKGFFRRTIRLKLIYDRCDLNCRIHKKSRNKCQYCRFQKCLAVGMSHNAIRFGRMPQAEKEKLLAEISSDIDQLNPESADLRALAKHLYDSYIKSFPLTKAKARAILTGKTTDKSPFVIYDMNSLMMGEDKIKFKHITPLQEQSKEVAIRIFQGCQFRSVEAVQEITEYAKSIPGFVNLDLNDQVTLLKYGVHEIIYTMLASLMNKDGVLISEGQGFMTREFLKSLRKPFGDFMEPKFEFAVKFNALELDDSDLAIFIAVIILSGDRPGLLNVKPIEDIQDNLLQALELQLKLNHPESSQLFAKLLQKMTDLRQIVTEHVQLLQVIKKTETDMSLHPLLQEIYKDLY

The target in this test is Peroxisome proliferator-activated receptor gamma (Homo sapiens) (UniProt P37231). The experiment in a line: ATG_PPARg_TRANS: Attagene TRANS-FACTORIAL HepG2 Assay for human Peroxisome Proliferator-activated Receptor-gamma (PPARg) (AID 2283007). On the procedure:
ATG_TRANS is a cell-based, multiplexed-readout assay that uses HepG2, a human liver cell line, with measurements taken at 24 hours after chemical dosing in a 24-well plate.ATG_PPARg_TRANS is one of 30 assay component(s) measured or calculated from the ATG_TRANS assay. It is designed to make measurements of mRNA induction, a form of inducible reporter, as detected with fluorescence intensity signals by Reverse transcription polymerase chain reaction (RT-PCR) and Capillary electrophoresis technology.Data from the assay component ATG_PPARg_TRANS was analyzed into 1 assay endpoint. This assay endpoint, ATG_PPARg_TRANS, was analyzed in the positive analysis fitting direction relative to DMSO as the negative control and baseline of activity. Using a type of inducible reporter, measures of mRNA for gain-of-signal activity can be used to understand the reporter gene at the transcription factor-level as they relate to the gene PPARG. Furthermore, this assay endpoint can be referred to as a primary readout, because this assay has produced multiple assay endpoints where this one serves a reporter gene function. To generalize the intended target to other relatable targets, this assay endpoint is annotated to the nuclear receptor intended target family, where the subfamily is non-steroidal.
Human liver HepG2 cells are transiently transfected with multiple reporter transcription units (MRTUs) in 6-well plates using FuGene 6 reagent (Roche; 3 ml FuGene/1 mg DNA). The MRTU constructs are regulated by a cis-regulating element (promoter). […] A major difference between the CIS and TRANS system is that in CIS activities of endogenous TFs are measured, whereas the TRANS assay evaluates changes in activities of exogenous, chimeric NR-Gal4 proteins. […] At the end of 24 hour incubation, total RNA was isolated using TriZol reagent (Invitrogen). The isolated RNA is then reverse-transcribed using oligo(dT) primer and Mo-MLV reverse transcriptase (Invitrogen) with DNAse I (Ambion) treatment for 30 min. The one-tenth of the produced cDNA was amplified by PCR using Taq DNA polymerase (Invitrogen) and two reporter sequence-specific primers. The PCR products were fluorescently labeled by primer extension with 6-arboxyfluorescein (6-FAM) 5'-labeled reporter sequence-specific primer (2 min at 95 C, 20 s at 68 C and 10 min at 72 C) and these products were digested with 5U of HpaI (New England Biolabs) for 2h at 37 C. The fragments were purified using Qiaquick PCR columns (Qiagen), analyzed on an ABI 3130xL genetic analyzer (Applied Biosystems) with peak positions identified by using a set of X-rhodamine (ROX)-labeled MapMarker1000 molecular weight standards (BioVentures). The raw capillary electrophoresis data was processed using Attagraph software (Attagene).
`C#CC1(O)CC[C@H]2[C@@H]3CCC4=CCCC[C@@H]4[C@H]3CC[C@@]21C` (stereo not given in full): the call was inactive.

Consider `CCCCCC(C)O` (stereo not given), for which the result was inactive.

Turning to `CC(C)c1ccc2cc(C(C)C)ccc2c1`, the outcome was inactive.

Regarding `FC(F)=C(F)OC(F)(F)C(F)(F)C(F)(F)F`, the result was inactive.

In the case of `O=C(c1ccccc1)C1CCC1`, the result was inactive.

On to `CC=CC(F)(F)C(F)(F)C(F)(F)F`, for which the compound was called inactive.

Usually AC50 stands for the concentration giving half of the maximal activity seen. In the case of `CCCCC(CC)CCC(CC(C)C)OS(=O)(=O)O` (stereo not given), the AC50 is 36.6 µM (active).

For `CCOC(=O)c1ccc(N(C)C)cc1`, the result was inactive.

Turning to `C=CC(=O)OCCOC1C2CCC1C1CC=CC12` (stereo not given), the compound was classed as inactive.

Consider `CCCCCCCCCCCSCC(=O)O`, for which the AC50 was 9.6 µM (active).

As to `CC=CC(=O)N(CC)c1ccccc1C`, the compound was called inactive.

As to `CCCNC(=O)NS(=O)(=O)c1ccc(Cl)cc1`, the call was inactive.

For `CCCCCCCC/C=C\CCCCCCCC(=O)OCCO`, the AC50 was 4.78 µM (active).

As to `C=CC(=O)OCC(Br)CBr` (stereo not given), the AC50 was 51.6 µM (active).

Turning to `CCCCCCC(O)CO` (stereo not given), the outcome was inactive.

As to `CCCCCCCC[N+](C)(CCCCCCCC)CCCCCCCC`, the compound was called inactive.

With `Cc1cc(C)c(C(=O)O)c(C)c1`, the result was inactive.

Turning to `O=C(c1ccc(O)cc1)c1ccc(O)cc1O`, the AC50 is 35.3 µM (active).

With `CC/C=C\C/C=C\C/C=C\CCCCCCCC(=O)O`, the half-maximal activity concentration (AC50) was 14.6 µM (active).

With `CCCCCc1ccc(Cl)cc1`, the compound was called inactive.

For the compound `CCCCCCCCc1ccc(Nc2ccc(CCCCCCCC)cc2)cc1`, the compound was called inactive.

For `CCCCCCCCCCc1ccccc1`, the call was inactive.

Consider `O=C(Nc1ccccc1SSc1ccccc1NC(=O)c1ccccc1)c1ccccc1`, for which the AC50 was 17.7 µM (active).

In the case of `CC(C)c1ccc2c(c1)CC[C@H]1[C@](C)(CN)CCC[C@]21C`, the AC50 is 6.02 µM (active).

For `O=c1cc(-c2ccccc2)oc2ccccc12`, the AC50 was 1.1 µM (active).

Turning to `CCCCC(CC)COC(=O)c1ccccc1` (stereo not given), the call was inactive.

For `CCOC(=O)CC`, the outcome was inactive.

Take `CN(C)c1ccc(C(=N)c2ccc(N(C)C)cc2)cc1`: the AC50 is 26.6 µM (active).

Turning to `CCN(CC)c1ccc(C(=O)c2ccccc2C(=O)O)c(O)c1`, the AC50 is 30 µM (active).

Regarding `C=C(C)C(=O)OCCO`, the compound was classed as inactive.

Turning to `CC(C)(Oc1ccc(C2CC2(Cl)Cl)cc1)C(=O)O` (stereo not given), the AC50 is 30.6 µM (active).

For `CCCCOCCOC(=O)COc1nc(Cl)c(Cl)cc1Cl`, the AC50 is 60.1 µM (active).

Regarding `O=C(c1ccccc1)c1ccc(O)c(O)c1O`, the AC50 was 47 µM (active).

Turning to `Nc1ncn([C@@H]2O[C@H](CO)[C@@H](O)[C@H]2O)c(=O)n1`, the compound was called inactive.

For `C=C(C)c1cccc(C(C)(C)N=C=O)c1`, the AC50 was 5.62 µM (active).

In the case of `C=CC=CC=CCCCCC`, the AC50 was 6.66 µM (active).

`COc1cc(NC(=O)CC(C)=O)c(OC)cc1Cl`: the compound was called inactive.

Regarding `Cc1cccc(N(C)C(=S)Oc2ccc3ccccc3c2)c1`, the AC50 was 2.88 µM (active).

For the compound `Clc1nc2ccccc2s1`, the outcome was inactive.

For the compound `CC(=O)OCC(=O)[C@@]12N=C(C)O[C@@H]1C[C@H]1[C@@H]3CCC4=CC(=O)C=C[C@]4(C)[C@H]3[C@@H](O)C[C@@]12C`, the call was inactive.
